These results are taken from PubChem BioAssay (EPA / NIEHS).

Experiment [1] deals with Estrogen receptor beta (Homo sapiens) (UniProt Q92731). Description: OT_ER_ERbERb_1440: Odyssey Thera (OT) 24-hour HEK293T Protein-Complementation Assay for Estrogen Receptor-beta/-beta Homodimer (AID 2283380).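 Further: fluorescence gain from ER beta LBD homodimer complementation read by laser scanning cytometry; scored as signal increase over DMSO baseline for both agonists and antagonists.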 The essentials: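 HEK293T cells stably expressing human ER-beta LBD (aa 310-547) PCA homodimer pair, dosed 24 h; formaldehyde-fixed, Draq5-stained. Readout: increase in nuclear (agonist) or nuclear plus cytoplasmic (antagonist) fluorescence intensity versus DMSO, gain-of-signal fitting.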
Sequence of Estrogen receptor beta (Homo sapiens) (Q92731 whole entry, looked up, the tested form may be a part): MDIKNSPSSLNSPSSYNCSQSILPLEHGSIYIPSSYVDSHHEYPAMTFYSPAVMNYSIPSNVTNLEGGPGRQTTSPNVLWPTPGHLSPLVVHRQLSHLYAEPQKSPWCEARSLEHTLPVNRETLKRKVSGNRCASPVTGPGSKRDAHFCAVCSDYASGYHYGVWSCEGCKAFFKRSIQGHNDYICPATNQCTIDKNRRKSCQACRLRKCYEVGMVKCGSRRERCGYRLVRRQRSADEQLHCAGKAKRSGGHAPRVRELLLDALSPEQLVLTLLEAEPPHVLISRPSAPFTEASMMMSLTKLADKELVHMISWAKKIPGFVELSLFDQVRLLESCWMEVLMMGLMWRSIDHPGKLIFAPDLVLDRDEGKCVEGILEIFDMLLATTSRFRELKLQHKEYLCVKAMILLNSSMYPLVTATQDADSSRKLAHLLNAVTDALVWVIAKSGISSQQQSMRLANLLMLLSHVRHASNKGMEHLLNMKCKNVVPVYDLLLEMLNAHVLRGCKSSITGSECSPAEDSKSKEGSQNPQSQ

Experiment [2] addresses Bile acid receptor (Homo sapiens) (UniProt Q96RI1). Description: OT_FXR_FXRSRC1_0480: Odyssey Thera (OT) 8-hour HEK293T Protein-Complementation Assay for Farnesoid X receptor/SRC-1 Co-activator (AID 2283383). The essentials: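 Co-activator recruitment to FXR was measured in living HEK293T cells, where interaction of the two fused partners restored an active fluorescent reporter. Signal gain after 8 h treatment was referenced to DMSO.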

For experiment [3] the target is unchanged. Description: OT_FXR_FXRSRC1_1440: Odyssey Thera (OT) 24-hour HEK293T Protein-Complementation Assay for Farnesoid X receptor/SRC-1 Co-activator (AID 2283384). The essentials: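 Cell-based binding reporter: interaction of FXR with SRC-1 brings reporter fragments together, giving a fluorescence signal read 24 h after dosing of HEK293T cells.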
In experiment [4] the target is Retinoic acid receptor RXR-alpha (Homo sapiens) (UniProt P19793). Description: OT_NURR1_NURR1RXRa_0480: Odyssey Thera (OT) 8-hour HEK293T Protein Complementation Assay for Nurr1/retinoid X receptor (RXR) (AID 2283385). In outline:
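Compounds are applied to HEK293T cells carrying Nurr1 and RXRα linked to reporter fragments. After 8 h, fluorescence intensity reports heterodimer formation, with DMSO as baseline.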

Experiment [5] concerns the target Peroxisome proliferator-activated receptor gamma (Homo sapiens) (UniProt P37231). Description: OT_PPARg_PPARgSRC1_0480: Odyssey Thera (OT) 8-hour Protein-Complementation Assay for Peroxisome Proliferator-activated Receptor Gamma / SRC-1 Co-activator (AID 2283387).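 Further: nuclear to cytoplasmic split Venus YFP fluorescence ratio reporting PPARg SRC-1 interaction.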 The essentials:
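Protein-fragment complementation of split Venus YFP reports PPARg/SRC-1 interaction in HEK293T (transfected 48 h before treatment), exposed 8 h. Readout: N/C fluorescence ratio at 488 nm from imaging, Draq5 for segmentation, positive fit relative to DMSO.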

Experiment [6] deals with Estrogen receptor (Homo sapiens) (UniProt P03372). Description: OT_ERa_GFPERaERE_0480: Odyssey Thera (OT) 8-hour HeLa Transcription Induction Assay for Estrogen Receptor (AID 2283381; active means hit-call score of the fitted dose curve at least 0.9, where 1 is the maximum; inactive means score below 0.9). In outline: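 Cells (HeLa) receive compound; after 8 h, reporter fluorescence is imaged and quantified by high-content analysis. Gain-of-signal relative to DMSO gives the endpoint.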
Sequence of Estrogen receptor (Homo sapiens) (P03372 whole entry, looked up): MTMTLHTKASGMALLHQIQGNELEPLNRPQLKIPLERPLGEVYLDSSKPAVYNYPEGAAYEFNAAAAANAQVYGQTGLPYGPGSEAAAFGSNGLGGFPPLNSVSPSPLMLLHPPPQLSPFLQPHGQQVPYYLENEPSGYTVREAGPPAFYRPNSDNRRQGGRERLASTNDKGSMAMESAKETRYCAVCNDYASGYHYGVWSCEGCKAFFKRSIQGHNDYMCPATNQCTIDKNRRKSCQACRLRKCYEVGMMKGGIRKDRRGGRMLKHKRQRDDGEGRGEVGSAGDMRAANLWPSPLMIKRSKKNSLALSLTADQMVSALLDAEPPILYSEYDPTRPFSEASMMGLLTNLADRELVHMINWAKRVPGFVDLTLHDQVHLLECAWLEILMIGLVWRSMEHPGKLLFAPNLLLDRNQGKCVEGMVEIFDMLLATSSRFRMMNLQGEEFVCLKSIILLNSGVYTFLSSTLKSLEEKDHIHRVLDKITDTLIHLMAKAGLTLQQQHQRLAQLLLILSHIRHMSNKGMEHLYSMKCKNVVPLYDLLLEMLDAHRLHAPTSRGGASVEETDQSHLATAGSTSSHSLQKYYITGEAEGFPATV
Experiment [7] has the same target. Description: OT_ERa_GFPERaERE_0120: Odyssey Thera (OT) 2-hour HeLa Transcription Induction Assay for Estrogen Receptor (AID 2283382). In outline:
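Measures ESR1 pathway reporter gain-of-signal in HeLa cells after a 2-hour treatment, detected as fluorescent protein induction by microscopy, DMSO as baseline.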

The target of experiment [8] is Retinoic acid receptor RXR-alpha (Homo sapiens) (UniProt P19793). Description: OT_NURR1_NURR1RXRa_1440: Odyssey Thera (OT) 24-hour HEK293T Protein Complementation Assay for Nurr1/retinoid X receptor (RXR) (AID 2283386). In outline:
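Measured as fluorescence from a reconstituted split reporter, this 24 h HEK293T complementation assay scores compound-induced gain of Nurr1/RXRα association relative to DMSO.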

Experiment [9] addresses Agonist Androgen Response Element (ARE), AR (gene 367) (UniProt P10275). Description: OT_AR_ARELUC_AG_1440: Odyssey Thera (OT) 24-hour CHO-K1 Luciferase Assay for Agonist Androgen Response Element (ARE) (AID 2283379). The essentials:
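Seed CHO-K1 cells; dose compounds for 24 h; add D-luciferin plus ATP in PBS; read luminescence. Signal increase relative to vehicle defines agonist activity, with at least 3 replicate wells per sample.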

The target in experiment [10] is mouse Estrogen Receptor alpha (Era), Esr1 (gene 13982) (UniProt P19785). Description: NVS_NR_mERa: NovaScreen (NVS) Nuclear Receptor Binding Assay for mouse Estrogen Receptor alpha (Era) (AID 2283378).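 Further: hit means loss of bound radioligand signal relative to DMSO.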 The essentials: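 Measurements come from scintillation counting after filtration, taken 18 hours after chemicals were added to a cell-free mouse Era preparation with radioligand. Screening was duplicate at 25 uM, with concurrent positive and negative controls and confirmatory concentration series for actives.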
Sequence of mouse Estrogen Receptor alpha (Era), Esr1 (gene 13982) (P19785 whole entry, looked up): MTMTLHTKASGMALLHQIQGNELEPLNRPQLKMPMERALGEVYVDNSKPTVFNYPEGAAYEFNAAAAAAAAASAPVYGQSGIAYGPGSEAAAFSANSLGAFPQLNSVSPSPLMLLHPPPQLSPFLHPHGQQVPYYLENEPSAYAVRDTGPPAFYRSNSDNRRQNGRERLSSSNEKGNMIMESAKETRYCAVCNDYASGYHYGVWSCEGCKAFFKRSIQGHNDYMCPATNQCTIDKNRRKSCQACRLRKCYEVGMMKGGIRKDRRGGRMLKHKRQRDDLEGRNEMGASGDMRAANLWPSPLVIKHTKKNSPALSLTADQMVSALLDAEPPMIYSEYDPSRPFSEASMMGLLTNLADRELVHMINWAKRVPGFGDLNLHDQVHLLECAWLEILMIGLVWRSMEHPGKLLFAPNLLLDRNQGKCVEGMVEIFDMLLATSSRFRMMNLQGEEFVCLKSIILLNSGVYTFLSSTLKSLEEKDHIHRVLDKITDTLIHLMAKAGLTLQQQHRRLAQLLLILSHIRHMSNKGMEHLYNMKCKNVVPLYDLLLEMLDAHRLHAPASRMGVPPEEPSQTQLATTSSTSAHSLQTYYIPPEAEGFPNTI

Results filed as inconclusive are left out. Calls of active or inactive are those of the source. How the source made its calls, unless noted: active means hit-call score of the fitted dose curve at least 0.9, where 1 is the maximum; inconclusive means response in the unintended direction; inactive means score below 0.9.

Sequence of Retinoic acid receptor RXR-alpha (Homo sapiens) (P19793 whole entry, looked up, the tested form may be a part): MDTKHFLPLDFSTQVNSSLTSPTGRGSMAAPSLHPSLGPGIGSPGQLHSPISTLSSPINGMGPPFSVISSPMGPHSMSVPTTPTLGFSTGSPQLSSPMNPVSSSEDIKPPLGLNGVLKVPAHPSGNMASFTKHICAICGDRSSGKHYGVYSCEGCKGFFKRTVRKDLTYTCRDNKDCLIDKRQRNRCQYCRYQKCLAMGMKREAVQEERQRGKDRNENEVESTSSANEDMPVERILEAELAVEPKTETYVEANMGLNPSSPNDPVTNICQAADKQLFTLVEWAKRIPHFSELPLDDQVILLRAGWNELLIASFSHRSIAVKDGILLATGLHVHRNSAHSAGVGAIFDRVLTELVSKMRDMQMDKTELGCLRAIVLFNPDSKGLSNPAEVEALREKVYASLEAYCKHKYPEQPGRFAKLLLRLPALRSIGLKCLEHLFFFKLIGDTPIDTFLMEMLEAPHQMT
Sequence of Peroxisome proliferator-activated receptor gamma (Homo sapiens) (P37231 whole entry, looked up, the tested form may be a part): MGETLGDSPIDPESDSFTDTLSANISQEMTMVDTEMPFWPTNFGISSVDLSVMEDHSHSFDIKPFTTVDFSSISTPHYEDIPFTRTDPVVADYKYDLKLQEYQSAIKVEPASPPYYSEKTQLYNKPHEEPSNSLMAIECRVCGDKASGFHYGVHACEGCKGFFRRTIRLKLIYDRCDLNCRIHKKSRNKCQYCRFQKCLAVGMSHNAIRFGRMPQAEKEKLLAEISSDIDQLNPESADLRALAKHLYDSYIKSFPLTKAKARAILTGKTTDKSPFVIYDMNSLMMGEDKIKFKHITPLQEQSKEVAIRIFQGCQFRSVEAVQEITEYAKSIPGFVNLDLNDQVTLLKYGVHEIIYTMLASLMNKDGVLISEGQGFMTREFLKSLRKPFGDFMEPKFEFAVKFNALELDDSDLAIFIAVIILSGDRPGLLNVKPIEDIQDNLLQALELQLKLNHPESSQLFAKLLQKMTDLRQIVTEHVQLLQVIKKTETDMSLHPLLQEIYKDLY
Sequence of Bile acid receptor (Homo sapiens) (Q96RI1 whole entry, looked up, the tested form may be a part): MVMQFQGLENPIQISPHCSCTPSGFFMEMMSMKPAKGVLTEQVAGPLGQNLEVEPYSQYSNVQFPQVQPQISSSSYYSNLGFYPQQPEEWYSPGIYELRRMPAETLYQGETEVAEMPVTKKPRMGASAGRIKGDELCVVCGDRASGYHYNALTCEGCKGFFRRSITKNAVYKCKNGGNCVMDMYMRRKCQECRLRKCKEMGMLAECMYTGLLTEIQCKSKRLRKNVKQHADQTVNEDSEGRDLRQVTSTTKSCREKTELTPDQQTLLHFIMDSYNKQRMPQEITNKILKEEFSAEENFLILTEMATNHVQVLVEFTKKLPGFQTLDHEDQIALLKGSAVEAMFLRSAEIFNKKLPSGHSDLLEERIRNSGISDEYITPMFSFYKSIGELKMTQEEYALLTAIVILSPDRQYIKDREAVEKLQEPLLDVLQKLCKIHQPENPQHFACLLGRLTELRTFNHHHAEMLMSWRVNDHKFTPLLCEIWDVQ
Sequence of Agonist Androgen Response Element (ARE), AR (gene 367) (P10275 whole entry, looked up): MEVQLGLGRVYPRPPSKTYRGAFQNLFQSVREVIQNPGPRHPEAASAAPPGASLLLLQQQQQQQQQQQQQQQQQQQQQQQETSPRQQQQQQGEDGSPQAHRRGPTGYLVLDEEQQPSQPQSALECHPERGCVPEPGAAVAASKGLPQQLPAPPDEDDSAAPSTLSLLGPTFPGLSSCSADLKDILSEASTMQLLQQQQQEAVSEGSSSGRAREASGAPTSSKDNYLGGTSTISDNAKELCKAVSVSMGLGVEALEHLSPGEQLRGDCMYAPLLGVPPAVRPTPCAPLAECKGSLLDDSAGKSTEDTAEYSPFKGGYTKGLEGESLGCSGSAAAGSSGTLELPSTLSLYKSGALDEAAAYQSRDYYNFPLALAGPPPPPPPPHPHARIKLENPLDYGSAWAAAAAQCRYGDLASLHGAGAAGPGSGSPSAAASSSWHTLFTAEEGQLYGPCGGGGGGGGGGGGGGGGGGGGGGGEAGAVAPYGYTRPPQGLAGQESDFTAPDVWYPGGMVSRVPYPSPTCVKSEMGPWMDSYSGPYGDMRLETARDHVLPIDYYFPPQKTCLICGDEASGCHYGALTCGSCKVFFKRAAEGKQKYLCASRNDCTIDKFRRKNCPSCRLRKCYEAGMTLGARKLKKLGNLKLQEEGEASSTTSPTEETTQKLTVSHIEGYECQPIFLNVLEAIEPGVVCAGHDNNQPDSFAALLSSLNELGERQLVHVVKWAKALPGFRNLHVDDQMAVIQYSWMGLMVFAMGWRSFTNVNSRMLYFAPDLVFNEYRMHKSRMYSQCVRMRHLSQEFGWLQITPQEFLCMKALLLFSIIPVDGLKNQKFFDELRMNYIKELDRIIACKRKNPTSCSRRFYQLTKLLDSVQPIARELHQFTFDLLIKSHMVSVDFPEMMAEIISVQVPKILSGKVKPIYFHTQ

What is called AC50 is the midpoint of the concentration-response curve, whichever way the signal moves. Turning to `C=C(C)C(=O)OCCOC1CC2CC1C1C=CCC21` (stereo not given), the result in experiment [1], in experiment [3], in experiment [4] and in [5] was inactive. In addition, the AC50 in experiment [2] is 72.3 µM (active).
As to `O=C(Nc1ccc2c(O)c(N=Nc3ccc(N=Nc4ccc(S(=O)(=O)O)cc4)cc3)c(S(=O)(=O)O)cc2c1)c1ccccc1`, the molecule was called inactive in experiment [1], in experiment [6], in experiment [7], in experiment [4], in experiment [8] and in experiment [5].
Consider `CCCCCC(C=O)=Cc1ccccc1`, for which the molecule was classed as inactive in experiment [1], in [2], in experiment [3] and in experiment [4].
Regarding `O=C(CC(=O)c1ccccc1)c1ccccc1`, the AC50 was 85.9 µM (active) in experiment [1] and 81.5 µM (active) in experiment [8]. For the same molecule, the outcome in [2], in experiment [3] and in [4] was inactive.
On to `BrCc1cccc(Oc2ccccc2)c1`, for which the molecule was called inactive in experiment [9], in experiment [4] and in experiment [8]. Besides, the AC50 in experiment [1] was 56.3 µM (active).
As to `CCc1ccc(O)cc1`, the call in experiment [9], in [1], in experiment [4], in [8] and in experiment [5] was inactive.
In the case of `CC(=O)O[C@H]1C[C@@H]2CC[C@@]1(C)C2(C)C`, the AC50 in experiment [9] is 31.8 µM (active). In addition, the molecule was called inactive in experiment [1], in experiment [2], in experiment [4] and in [5].
`CCCCCCCCSCCO`: the molecule was called inactive in experiment [9], in experiment [3], in experiment [4], in experiment [8] and in [5]. Besides, in [2], the AC50 was 74.1 µM (active).
For `CC(C)CCCCCCc1ccc(OCCOCCO)cc1`, the AC50 in [9] is 3.19 µM (active); in experiment [1], 25 µM (active). The molecule was called inactive in experiment [6], in experiment [7], in experiment [8] and in experiment [5].
On to `Cc1cc(=O)oc2cc(N(C)C)ccc12`, for which the molecule was classed as inactive in [1], in [4] and in experiment [8]. For the same molecule, the half-maximal activity concentration (AC50) in [2] and in [3] was 50 µM (active) each time.
With `CCCCCCCCCC(=O)OC`, the molecule was called inactive in [1], in [2], in [3] and in experiment [8].
Turning to `Nc1ccccc1[N+](=O)[O-]`, the molecule was called inactive in experiment [1], in [2], in experiment [3], in experiment [4], in [8] and in experiment [5].
Turning to `CCCCCCCCN1CCCC1=O`, the molecule was called inactive in [1], in experiment [3], in [4], in experiment [8] and in [5]. For the same molecule, the half-maximal activity concentration (AC50) in experiment [2] is 50 µM (active).
Consider `CC(C)CCCCCCCCCCCCCCC(=O)O`, for which the molecule was classed as inactive in experiment [1].
`CC(CN=Cc1ccccc1O)N=Cc1ccccc1O` (stereo not given): the molecule was classed as inactive in experiment [1].
Take `CCCCCCCCC=CCCCCCCCC1=NCCN1CCO`: the molecule was classed as inactive in [9].
In the case of `CCOC(=O)[C@@H](C)Oc1ccc(Oc2nc3ccc(Cl)cc3o2)cc1`, the call in experiment [9], in [1], in [4] and in experiment [8] was inactive. For the same molecule, the AC50 in experiment [2] was 24 µM (active); in [3], 50 µM (active).
Consider `C[C@H]1O[C@@H](O[C@H]2[C@@H](O)C[C@H](O[C@H]3[C@@H](O)C[C@H](O[C@H]4CC[C@@]5(C)[C@H](CC[C@@H]6[C@@H]5C[C@@H](O)[C@]5(C)[C@@H](C7=CC(=O)OC7)CC[C@]65O)C4)O[C@@H]3C)O[C@@H]2C)C[C@H](O)[C@@H]1O`, for which the result in experiment [9] and in [1] was inactive.
As to `OCc1cccc(Oc2ccccc2)c1`, the call in [9], in experiment [2], in experiment [3], in experiment [4] and in experiment [5] was inactive. For the same molecule, the AC50 in experiment [1] is 59.1 µM (active).
Take `CCCCCCCCCCCC(=O)OCC(O)CO` (stereo not given): the concentration at half-maximal activity (AC50) in [10] is 6.68 µM (active). The result in [1], in experiment [6], in [7], in experiment [4] and in [8] was inactive.
As to `Nc1ccc2cc(S(=O)(=O)O)cc(O)c2c1N=Nc1ccccc1C(F)(F)F`, in experiment [1], the result was inactive.
As to `CCCCCCCCCCCCCC(=O)OCC(O)CO` (stereo not given), the result in experiment [9], in experiment [1], in experiment [4] and in experiment [8] was inactive. For the same molecule, the half-maximal activity concentration (AC50) in experiment [2] was 79.8 µM (active); in experiment [3], 82.9 µM (active).
`C=CC(=O)OCCCC`: the molecule was classed as inactive in [1], in experiment [2], in experiment [3], in experiment [4] and in experiment [8].
Take `Nc1ccc(N)c2c1C(=O)c1ccccc1C2=O`: in experiment [9], the AC50 was 1.71 µM (active). The molecule was called inactive in experiment [1] and in [3].
Turning to `CCCCCCC(=O)c1ccccc1`, the outcome in experiment [1], in experiment [2], in experiment [3], in [4], in [8] and in experiment [5] was inactive.
With `CCc1cc(Cc2cc(CC)cc(C(C)(C)C)c2O)c(O)c(C(C)(C)C)c1`, the call in experiment [9] and in experiment [1] was inactive.
For `CC1CCC(C(C)C)C(O)C1` (stereo not given), the molecule was called inactive in experiment [9], in experiment [1], in experiment [2], in [3], in [8] and in experiment [5].
Turning to `CCOC(=O)c1ccc(N)cc1`, the outcome in [1], in experiment [2], in experiment [4] and in experiment [5] was inactive. Further, the AC50 in [3] is 20.2 µM (active); in experiment [8], 31.8 µM (active).
For `C[Si](C)(C)O[Si](C)(C)C`, in experiment [1], the call was inactive.
With `C=CC(C)(O)CCC=C(C)C` (stereo not given), the molecule was classed as inactive in experiment [1], in experiment [2], in [3] and in experiment [4].
